PubChem BioAssay AID701 (PCMD, 2007)
About 70 (0.2%) of roughly 33,000 compounds were called active. Rule as the data show it: active = inhibition above about 30%; inactive = the rest. These entries were drawn from the full list.

Each molecule was assayed against Coagulation factor XII (Homo sapiens) (UniProt P00748) (assay: human FXIIa protease inhibitors, primary screen, biochemical, single well (AID 701;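 also: 0% = enzyme with vehicle only and 100% = no enzyme blank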)). Conditions: purified human FXIIa, AMC substrate fluorescence, 2 h; at 10 µM; hits give high values.
Sequence of Coagulation factor XII (Homo sapiens) (P00748 20-372 limits assumed): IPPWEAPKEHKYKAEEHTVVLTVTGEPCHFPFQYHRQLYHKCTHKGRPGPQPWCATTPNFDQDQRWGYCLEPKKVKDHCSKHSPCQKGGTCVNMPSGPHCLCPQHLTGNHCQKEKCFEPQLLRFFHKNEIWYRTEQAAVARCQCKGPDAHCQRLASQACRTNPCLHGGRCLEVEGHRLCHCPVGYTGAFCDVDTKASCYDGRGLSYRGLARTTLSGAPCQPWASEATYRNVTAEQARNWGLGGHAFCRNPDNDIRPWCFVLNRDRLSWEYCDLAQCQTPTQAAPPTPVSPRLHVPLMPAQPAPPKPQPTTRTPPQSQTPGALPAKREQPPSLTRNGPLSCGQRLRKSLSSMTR
Sequence of Coagulation factor XII (Homo sapiens) (P00748 373-615 limits assumed): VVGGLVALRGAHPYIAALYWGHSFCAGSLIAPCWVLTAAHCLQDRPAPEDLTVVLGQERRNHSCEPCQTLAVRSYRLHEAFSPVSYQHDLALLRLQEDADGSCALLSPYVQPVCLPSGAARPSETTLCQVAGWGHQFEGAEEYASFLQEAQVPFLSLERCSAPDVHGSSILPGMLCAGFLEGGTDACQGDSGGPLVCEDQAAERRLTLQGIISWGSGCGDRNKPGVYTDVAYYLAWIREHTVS

inhibition, inactive:
Cc1nnc(OCC(=O)NCCC2=CCCCC2)c2ccccc12 11.9%
COC(=O)C(C)n1cnc2c(nnn2-c2cccc(Cl)c2)c1=O (configuration not stated) 4.25%
C=CCNC(=O)C12CC3CC(C1)CC(C(=O)NCC=C)(C3)C2 5.41%
O=C(CNS(=O)(=O)c1ccc(Br)s1)N1CCN(C(=O)c2ccco2)CC1 5.22%
O=c1onc(-c2cccs2)n1Cc1ccccc1 2.91%
CC(=O)C1=C(C)NC(=O)NC1c1cc(Br)ccc1OCC#N (configuration not stated) 6%
CC/C(O)=N\S(=O)(=O)c1ccc(N=NN(C)C)cc1 12.3%
O=C(c1cccc(N2CCCC2=O)c1)N1CCOCC1 8.03%
O=C(NCCCN1CCCCC1)c1ccc2c(c1)NC(=O)C(N1CCOCC1)S2 (configuration not stated) 2.66%
COc1ccccc1CNS(=O)(=O)c1ccc(C)cc1 -2.17%
Nn1c(SCC(=O)NC2CCCC2)nnc1-c1ccccc1F 2.89%
CC(=O)c1cccc(NC(=O)N2CCCC2C(=O)NCCc2ccccc2)c1 (configuration not stated) 6.02%
CC(=O)c1cccc(NC(=O)C2CCCN2S(=O)(=O)c2cccc3nsnc23)c1 (configuration not stated) -30.9%
COc1ccc(C(=O)NNC(=O)c2cnccn2)cc1[N+](=O)[O-] 6.61%
CSc1ccccc1NC(=O)c1cc(C2CC2)on1 5.73%
Cc1cc(C(=O)Nc2c(C)nn(Cc3ccccc3)c2C)on1 3.84%
Cc1nnc(NCCO)c2ccccc12 -0.65%
O=C(NC1CCCCC1)c1ccc(CNc2c(N3CCOCC3)c(=O)c2=O)cc1 9.25%
CCS(=O)(=O)c1ccc2oc(SCC(=O)N3c4ccccc4CC3C)nc2c1 (configuration not stated) 11.8%
CC(NC(=O)C1CCC(CNc2c(N3CCOCC3)c(=O)c2=O)CC1)c1ccccc1 (configuration not stated) 4.59%
Cc1ccc(OC(=O)c2ccccc2C(=O)OCC(F)(F)C(F)F)cc1 5.93%
Cc1ccc(CS(=O)(=O)CCC(=O)NC2CC2)cc1 3.34%
O=C(OCC(=O)N1CCN(C(=O)c2ccco2)CC1)c1ccccc1Cc1ccccc1 3.88%
CC(C)CCNC(=O)CC1C(=O)N(Cc2ccccc2)C(C)c2nc3ccccc3n21 (configuration not stated) 5.26%
CCCCCOC(=O)c1ccc(N2C(=O)C3C4C=CC(C4)C3C2=O)cc1 (configuration not stated) -10.2%
O=C(N1CCOCC1)N(Cc1ccccc1)c1ccccn1 1.36%
COC(=O)c1cc(OC)ccc1-c1ccc(OC)cc1 4.36%
COCCCNC(=O)CN1CCN(Cc2ccccc2Cl)C1=O 13.3%
COCCNC(=O)COc1ccc(C)c(C)c1 5.6%
COC(=O)C1C(=O)NCC1c1ccc(C)cc1 (configuration not stated) 4.77%
COc1ccc(C(=O)Nc2ccc(CN3CCOCC3)cc2)cc1 -0.34%
COC(=O)c1ccccc1Sc1c(/C=N/OCc2ccc(Cl)cc2)c(C(F)(F)F)nn1C 5.69%
CCSc1nc(-c2ccc(OC)cc2)cc(-c2ccc(OC)cc2)c1C#N 12.5%
COC(=O)[C@@H](NC(=O)Nc1cc(Cl)ccc1C)C(C)C -0.53%
O=C(OCC#CCSc1nnc(-c2ccncc2)o1)c1sc2ccccc2c1Cl -11.2%
O=C(Cc1c(O)c2ccccc2[nH]c1=O)NCc1ccccc1 -1.57%
Cc1ccc(S(=O)(=O)/N=C(\CN2CCOCC2)N2CCOCC2)cc1 -13.1%
O=C(NCCCn1ccnc1)Nc1ccc(Cl)cc1Cl -12%
Cc1cccc(NC(=O)CSc2nnc(-c3ccco3)o2)c1 7.32%
CCOc1ccc(N(CC(=O)NC2CCCCCC2)S(=O)(=O)c2c(C)[nH]c(=O)[nH]c2=O)cc1 -0.15%
CCOc1ccc(NC(=O)c2ccccc2NS(C)(=O)=O)cc1 7.81%
COC(=O)CSc1nnc(-c2cccnc2)o1 4.99%
Cc1cccc(NC(=O)CSc2nc3c(c(=O)[nH]2)CCCC3)c1C 7.72%
CCc1ccc(CNC(=O)C2CC(=O)N(CCc3ccc(C)cc3)C2)cc1 (configuration not stated) -0.05%
O=C(O)CCC(=O)N(Cc1cccs1)Cc1cccs1 -0.32%
Cn1c(SCC(=O)NC2CCCCC2)nnc1-c1cc2ccccc2o1 -0.46%
CC(=O)c1c(C)n(-c2ccc(N(C)C)cc2)c2ccc(OCC(N)=O)cc12 8.5%
OC(COc1cccc2ccccc12)CN1CCN(c2ccccn2)CC1 (configuration not stated) 9.54%
CCCn1c(C(Cc2ccccc2)NC(=O)COC)nc2ccccc21 (configuration not stated) 7.07%
Cn1cc(S(=O)(=O)N2CCN(c3ccc(F)cc3)CC2)c(=O)n(C)c1=O 3.88%
Cc1cc(NC(=O)CS(=O)(=O)c2cn(C)c3ccccc23)no1 3.14%
Cn1c(=O)[nH]c(=O)c2c1nc(N1CCN(CCO)CC1)n2CCSc1nc2ccccc2s1 0.63%
CC(C)CNC(=O)CC(c1ccccc1)c1c(O)ccc2ccccc12 (configuration not stated) 1.86%
C#CCN(N(C)c1ncc(C(F)(F)F)cc1Cl)S(=O)(=O)c1ccc2ccccc2c1 3.08%
COC(=O)c1ccccc1NC(=O)Cc1ccccc1OC 1.04%
Cc1ccc(S(=O)(=O)N2CCC(C(=O)NCC3CCCO3)CC2)cc1 (configuration not stated) 2.9%
O=C(CCCn1c(SCC(=O)c2ccccc2)nc2ccccc2c1=O)NCC1CCCO1 (configuration not stated) 3.06%
Cc1ccc(NC(=O)CSCC(=O)N2CCOCC2)cc1 2.79%
Cc1ccc(C)c(N2C(=O)CS/C2=N\NC(=O)c2ccccc2Cl)c1 8.52%
O=C(CSCc1c(F)cccc1Cl)NCC1CCCO1 (configuration not stated) 7.29%
COc1ccc(C)cc1NC(=O)CCS(=O)(=O)c1cccc2nonc12 -14.7%
CCCc1noc2c1/C(=N\O)CCC2 8.44%
Cc1ccc(/C=N/NC(=O)Cn2nc(C)c(Br)c2C)o1 5.02%
Cn1nnc(NC(=O)CSc2ncn[nH]2)n1 2.58%
Cc1ccc2cc(CCNC(=O)c3ccc4c(c3)OCO4)c(=O)[nH]c2c1 7.29%
CCOc1cc2[nH]c(=S)n(Cc3ccc(C(=O)NCCOC)cc3)c(=O)c2cc1OCC -2.63%
CCOC(=O)N1CCC(Nc2c(NCCCN3CCN(CC)CC3)c(=O)c2=O)CC1 -0.96%
COc1cc(OC)c(-n2c(C)cc(C=O)c2C)cc1Cl 3.21%
c1ccc(-n2nc3ccccc3n2)cc1 0.64%
CCOc1nc(NCCN2CCOCC2)nc(Nc2ccc(C)cc2)n1 2.85%
CCN(CC)CCn1c2ccc(Cl)cc2c2nc(C)sc21 5.85%
CCOC(=O)c1cnn(Cc2ccccc2Cl)c1N -0.31%
Cc1nc2c(-c3ccc(F)cc3)c(C)nn2c(C)c1CCC(=O)NCc1ccco1 2.8%
CCOC(=O)/C(C#N)=C\c1c(C)cc(C)c(COC(C)=O)c1C 14%
Cc1cc(NC(=O)CCC(=O)N(CC(=O)NCC2CCCO2)c2ccccc2C)no1 (configuration not stated) 4.76%
CCC(C)NC(=O)CSC1=Nc2ccccc2C2=NC(CCC(=O)NCc3ccco3)C(=O)N12 (configuration not stated) 5.92%
Cc1cc(S(=O)(=O)NC2CCCCC2)ccc1OCC(=O)NCc1cccnc1 -2.34%
O=P(c1ccc2c(c1)OCCO2)(N1CCOCC1)N1CCOCC1 -11.5%
COc1ccc(C2=NOC3(CC(=O)N(c4ccc(C)cc4)C3=O)C2)cc1 (configuration not stated) 12.1%
CCOc1ccc(NC(=O)Nc2cc(C)on2)cc1 6.76%
O=C(NC1CCCCC1)C1CC(=O)N(CCc2ccccc2)C1 (configuration not stated) 1.77%
O=C(NCc1ccccc1)[C@@H]1CSC2c3ccccc3C(=O)N21 (some centres not stated) 0.72%
Cc1ccc(-n2c(=O)cc(N3CCN(Cc4ccccc4)CC3)[nH]c2=O)cc1 -11.3%
COCCn1c(SCc2nnc(-c3ccc(OC)c(OC)c3)o2)nc2sc3c(c2c1=O)CCC3 7.92%
Cc1csc(OCC(=O)Nc2ccc(C)c(C)c2)n1 7.64%
Cc1cccc(N2CCN(S(=O)(=O)c3ccc4[nH]c(=O)c(=O)[nH]c4c3)CC2C)c1 (configuration not stated) 7.11%
CCCCCCOc1ccc(OC(=O)c2cccnc2)cc1 4.38%
CCc1ccccc1NC(=O)CN(C)S(=O)(=O)c1ccc2c(c1)c(=O)n(C)c(=O)n2C -0.9%
CCn1c(CC(=O)Nc2ccc(C)cc2)nnc1SCC(=O)Nc1nc(C)cs1 3%
CCCc1nnc(NC(=O)c2cccs2)s1 4.48%
Cn1c(=O)c2c(SCC(=O)N3CCOCC3)nc(C3CC3)nc2n(C)c1=O 5.78%
S=c1nccc(-c2cc(Cl)sc2Cl)[nH]1 3.01%
Cc1ccccc1CSCCNC(=O)c1ccc(Cl)c(S(=O)(=O)N2CCOCC2)c1 -1.19%
CC(C)(C)c1ccc(OC2=CS(=O)(=O)c3ccccc32)cc1 6.47%
CCOc1ccc(C(=O)NCCCN2CCCC2=O)cc1 6.23%
COC(=O)c1cc(NC(=O)C2C3C=CC(C3)C2C(=O)O)cc(C(=O)OC)c1 (configuration not stated) -2.18%
N#CC1=C(N)N(c2ccccc2)C2=C(C(=O)CCC2)C1c1ccccc1 (configuration not stated) 6.03%
